Compounds with a hit are over-represented: about 22% of the library has one in this group of screens.
CYP2C19 inh: inhibitors of human CYP2C19 | P33261 | CYP2C19 Supersomes, luciferin-H EGE luminescence, 30 min | inhibition, % at 5 µM | 21% of 96,000 active;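 active means CYP2C19 inhibition above a set limit at 5 µM in the primary screen, cut at about 50% in these data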;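 further: plate controls were negative control wells for no effect and 2.5 mM tranylcypromine positive control for full effect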
Target sequence (P33261 whole entry, looked up): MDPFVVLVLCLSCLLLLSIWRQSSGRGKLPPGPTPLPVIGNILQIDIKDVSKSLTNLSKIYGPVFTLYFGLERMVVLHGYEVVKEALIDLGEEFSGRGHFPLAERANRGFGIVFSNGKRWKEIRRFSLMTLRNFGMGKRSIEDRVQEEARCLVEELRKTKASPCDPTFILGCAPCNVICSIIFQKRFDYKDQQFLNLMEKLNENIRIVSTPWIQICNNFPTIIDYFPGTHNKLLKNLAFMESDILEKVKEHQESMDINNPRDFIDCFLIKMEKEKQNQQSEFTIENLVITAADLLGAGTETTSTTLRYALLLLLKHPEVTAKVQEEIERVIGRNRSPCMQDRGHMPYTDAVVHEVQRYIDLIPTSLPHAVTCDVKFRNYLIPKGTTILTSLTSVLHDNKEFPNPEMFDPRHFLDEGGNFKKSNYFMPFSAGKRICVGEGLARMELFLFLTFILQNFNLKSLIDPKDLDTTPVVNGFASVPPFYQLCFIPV
CYP2C9 inhib: blocks human cytochrome P450 2C9. CYP2C9 Supersomes, luciferin-H conversion, luminescence. inhibition, % at 5 µM. 20% of 96,000 active;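 active means blocking of liver enzyme CYP2C9 beyond about 50% at 5 µM, limit read from the data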
CYP2C19 act: increases human CYP2C19 enzyme activity; recombinant CYP2C19, luciferin-H EGE luminescence; hits give high values; 0 = fully inhibited enzyme, 1 = untreated enzyme; activation factor at 5 µM; 96,000 tested, under 10 active;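 active means activation factor of at least 2 at 5 µM in the primary screen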;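 further: 0 = wells with 2.5 mM tranylcypromine and 1 = vehicle-only wells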
Measles CPE: protection of cells from measles virus. Measles virus-infected cells, CPE protection, absorbance. 1.5% of 140,000 active. protection (pct of control), % at 4 µM. AID 841; in the data active means protection mostly above about 24%, no sharp cut-off; inactive means mostly below about 26%
CYP2C9 activ: CYP2C9 (human) activation. recombinant CYP2C9, luciferin-H conversion, luminescence; hits give high values; factor 1 = untreated enzyme, 0 = blocked. AID 1024. 1.4% of 96,000 active. activation factor at 5 µM. P11712;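 active means activation factor of 2 or more for CYP2C9 at a 5 µM dose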;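 further: 0 = sulfaphenazole-blocked wells and 1 = vehicle-only wells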
* hit, by the source's call; x = not tested or not shown.

SMILES	CYP2C19 inh	CYP2C9 inhib	CYP2C19 act	Measles CPE	CYP2C9 activ
O=C(c1ccc(Br)o1)N(Cc1ccccc1)c1ccccn1	72*	22	0.3	5	0.8
CCC(CC)NC(=O)COC(=O)c1ccc(NS(=O)(=O)c2ccc3c(c2)OCCO3)cc1	84*	99*	0.2	7	0
Cc1cccc(C)c1NC(=O)C1(N(Cc2ccco2)C(=O)c2ccccn2)CCCC1	41	63*	0.6	4	0.4
COc1ccc(OC)c(-c2csc(NC(=O)CSc3ccc([N+](=O)[O-])cc3)n2)c1	x	x	x	12	x
CS(=O)(=O)N(CC(=O)NCc1ccc2c(c1)OCO2)c1ccccc1	26	-2	0.7	27	1
CCCCCCCOC1(c2ccccc2)OC(=O)c2ccccc21 (centres undefined)	78*	76*	0.2	5	0.2
O=C(OCC#CCSc1nnc(-c2ccccc2)o1)c1ccco1	88*	58*	0.1	12	0.4
COc1cc(CN(C2CCCCC2)S(=O)(=O)c2ccc(S(=O)(=O)N(C)C3CCCCC3)cc2)cc(OC)c1OC	x	x	x	8	x
C/C(N)=C(/C#N)C(=O)CSc1nnc(-c2ccccc2Br)o1	96*	-13	0	2	1.1
CCOc1ccc(C2N(c3cc(Cl)ccc3OC)C(=O)C3CCCN32)cc1OC (centres undefined)	72*	-34	0.3	4	1.3
COC(=O)C1=CN(C(C)C)C=C(C(=O)OC)C1c1cc2c(cc1Br)OCO2	60*	26	0.4	3	0.7
Cc1onc(-c2ccccc2Cl)c1C(=O)OCN1C(=O)c2ccccc2C1=O	56*	18	0.4	4	0.8
O=C(CSCC(=O)OCC(=O)c1ccc(Br)cc1)Nc1cccc2ccccc12	34	21	0.7	7	0.8
COc1ccc(OC)c(CCNC(=O)CC2Oc3ccccc3NC2=O)c1 (centres undefined)	50*	-8	0.5	12	1.1
COc1cccc2c(=O)c(SC(F)(F)C(F)C(F)(F)F)c(C)[nH]c12 (centres undefined)	44	34	0.6	-2	0.7
O=C(O)CCCC(=O)N(Cc1ccccc1)Cc1ccccc1	12	10	0.9	16	0.9
Cc1ccc(S(=O)(=O)N2CCCC2C(=O)Nc2nccs2)cc1 (centres undefined)	60*	61*	0.4	2	0.4
Cc1nn(C)cc1/C=N/NC(=O)Cn1nccc1C	x	x	x	11	x
Cn1c(SCc2nc(-c3cccs3)no2)nnc1C1CCCCC1	78*	46	0.2	3	0.5
Cc1ccc(S(=O)(=O)c2c(C)nn(C(C)(C)C)c2OC(=O)c2cccs2)cc1	94*	90*	0.1	11	0.1
O=C(NCc1ccco1)C(c1ccccc1F)N(CC1CCCO1)C(=O)Cn1nnc2ccccc21 (centres undefined)	2	12	1	12	0.9
C=CCn1c(CCCNC(=O)C(C)(C)C)nc2ccccc21	9	3	0.9	3	1
Nc1nc(SCC(=O)C23CC4CC(CC(C4)C2)C3)n[nH]1	45	53*	0.6	3	0.5
CC(C)(NO)/C(=N/O)c1cccs1	2	-4	1	1	1
CCc1ccc(N/C(SC)=C(/C#N)C(N)=O)cc1	29	50	0.7	40*	0.5
SMILES	CYP2C19 inh	CYP2C9 inhib	CYP2C19 act	Measles CPE	CYP2C9 activ
COc1cc(CNc2ccc(CNc3ncn[nH]3)cc2)ccc1OCc1ccccc1	x	x	x	10	x
CC(C)(C)CC(C)(C)NC(=S)NC1CCN(Cc2ccccc2)CC1	x	x	x	16	x
COCCOC(=O)C1=C(C)N=C2SCCC(=O)N2C1c1ccc(C(=O)OC)cc1 (centres undefined)	98*	66*	0	4	0.3
COc1ccc(NC(=O)CN2CCN(CC(=O)Nc3ccccc3F)CC2)cc1OC	19	20	0.8	10	0.8
C=CCn1c(CCNC(=O)c2cccs2)nnc1SCC(=O)Nc1cccc(C(C)=O)c1	43	74*	0.6	10	0.3
O=C(CN(Cc1cccs1)S(=O)(=O)c1ccc(S(=O)(=O)N2CCCCC2)cc1)Nc1ccccc1	x	x	x	11	x
Oc1ccc2ccccc2c1C=Nc1cc(C(F)(F)F)ccc1N1CCCC1	-1	30	1	1	0.7
N#Cc1c2c(c(-c3ccco3)[nH]c1=O)CCCC2	-2	-4	1	46*	1
CCOC(=O)NC(=O)COC(=O)Cc1cc(OC)c(OC)c(OC)c1	8	2	0.9	35	1
CN1CCN(S(=O)(=O)c2cc([N+](=O)[O-])ccc2N2CCCCCC2)CC1	56*	16	0.4	4	0.8
C=CCN1C(=O)C(Cc2ccc(OC)cc2)S/C1=N/N=C/c1ccco1 (centres undefined)	78*	11	0.2	19	0.9
COCc1cc(C)nc2sc(C(=O)N3CCN(c4ccccc4)CC3)c(N)c12	80*	78*	0.2	14	0.2
O=C(Nc1ccc(Cc2ccncc2)cc1)C1CCC(N2C(=O)C3C4C=CC(C4)C3C2=O)CC1 (centres undefined)	96*	95*	0	21	0

Source: PubChem
